The text below walks through data of the supplement of paper PMC10849652.

Common to all, as to test: log2 fold change, soluble protein after heating vs DMSO (PISA); higher = thermal stabilisation; K562 lysate, 10 uM; active = over 0.2 and 3.5 SD of the protein, either way, in both replicates (recomputed)
Compound in assay [1]: CC1=C(C(CC(=O)N1)C2=CC=C(C=C2)C(F)(F)F)C(=O)NC3=C(C=C4C(=C3)C=NN4)F
The essentials: (§1)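 Values give the log-two fold change in thermal stability against solvent controls, from duplicates. Crude K562 extract at 1 mg/mL protein, made by dounce homogenisation in PBS pH 7.4 with 1 mM MgCl2, was treated with 10 μM compound for 30 min. After 3 min heating across 48°C-58°C, aliquots were pooled, adjusted to 0.5% NP-40 at 4°C and centrifuged at 21,000xg for 90 min. The supernatant was measured by TMTpro 16plex LC-MS/MS with channel sums equalised.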

Compound in assay [2]: CCn1cc(-c2ccnc3[nH]c(-c4cccc(CN(C)C)c4)cc23)c(-c2ccc(NC(=O)N(C)C)cc2)n1
In a few lines:
as §1

Compound in assay [3]: CN1CCC(CNc2ccc3ncc(-c4cccc(OC(F)(F)F)c4)n3n2)CC1
In a few lines:
as §1

Compound in the next assay: C=CC(=O)N1CCC[C@@H](n2nc(-c3ccc(Oc4ccccc4)cc3)c3c(N)ncnc32)C1 [ibrutinib]
In a few lines: as §1

Compound in assay [4]: CC(=O)c1cnc2ccc(-c3cc(Cl)c(O)c(Cl)c3)nc2c1N[C@H]1CC[C@H](CN(C)C)CC1
In a few lines:
as §1

Compound in the next assay: CC(C)(C)Cn1c(N)nc2ccc(-c3[nH]c(C(C)(C)C)nc3-c3ccc(F)cc3)nc21 [ralimetinib]
The essentials: as §1

Compound in assay [5]: CC(C)(O)CC(=O)NCCn1ccc2ncnc(Nc3ccc(Oc4cccc(C(F)(F)F)c4)c(Cl)c3)c21
The essentials:
as §1

Compound in assay [6]: CC(C)C1=C2N=C(C=C(N2N=C1)NCC3=CC=CC=C3)NCCCCCCN
In a few lines: as §1

Compound in assay [7]: CC1=C(C2=C(C=C1)C(=O)C3=CC=CC=C3N2CCCN)C
In a few lines:
as §1

Compound in assay [8]: CC1=C(C=C(C=C1)NC(=O)C2=CC(=CC=C2)N(C)C)NC(=O)C3=CC=C(C=C3)O
The essentials:
as §1

Compound in assay [9]: CC1=CC=C(C=C1)SC2=C3C=C(SC3=CN=C2)C(=O)N
In a few lines: as §1

Compound in the next assay: CCCS(=O)(=O)Nc1ccc(F)c(C(=O)c2c[nH]c3ncc(-c4ccc(Cl)cc4)cc23)c1F [vemurafenib]
In a few lines:
as §1

Compound in assay [10]: CCCS(=O)(=O)Nc1ccc(F)c(C(=O)c2c[nH]c3ncc(Cl)cc23)c1F
In a few lines: as §1

Compound in the next assay: CCN(CCCOc1ccc2c(Nc3cc(CC(=O)Nc4cccc(F)c4)[nH]n3)ncnc2c1)CCOP(=O)(O)O [barasertib]
In a few lines:
as §1

Compound in assay [11]: CC[C@@H]1C(=O)N(C)c2cnc(Nc3ccc(C(=O)NC4CCN(C)CC4)cc3OC)nc2N1C1CCCC1
In a few lines: as §1

Compound in another assay: CC[C@@H]1C(=O)N(C)c2cnc(Nc3ccc(C(=O)N[C@H]4CC[C@H](N5CCN(CC6CC6)CC5)CC4)cc3OC)nc2N1C(C)C [volasertib]
In a few lines:
as §1

Compound in assay [12]: CCn1c(C(=O)N(C2CC2)C2CC2)cc2c3c(ncn3C)c(Nc3cc(C)n(C)n3)nc21
In a few lines:
as §1

Compound in a further assay: CN1CCN(CCOc2cc(OC3CCOCC3)c3c(Nc4c(Cl)ccc5c4OCO5)ncnc3c2)CC1 [saracatinib]
The essentials: as §1

Compound in assay [13]: CC1=C(C=C(C=C1)NC(=O)C2=CC(=CC=C2)C(C)(C)C#N)NC3=CC4=C(C=C3)N=CN(C4=O)C
The essentials:
as §1

Compound in a further assay: CN1CCN(c2nc(C3=C(c4c[nH]c5ccccc45)C(=O)NC3=O)c3ccccc3n2)CC1 [sotrastaurin]
The essentials: as §1

Of roughly 8,800 targets only a part is listed; those with a hit were picked by preference. About 0.5% of all pairs of compound and target were hits. Values without a mark were called inactive.

UniProt Q92685, sequence (Q92685 whole entry, looked up): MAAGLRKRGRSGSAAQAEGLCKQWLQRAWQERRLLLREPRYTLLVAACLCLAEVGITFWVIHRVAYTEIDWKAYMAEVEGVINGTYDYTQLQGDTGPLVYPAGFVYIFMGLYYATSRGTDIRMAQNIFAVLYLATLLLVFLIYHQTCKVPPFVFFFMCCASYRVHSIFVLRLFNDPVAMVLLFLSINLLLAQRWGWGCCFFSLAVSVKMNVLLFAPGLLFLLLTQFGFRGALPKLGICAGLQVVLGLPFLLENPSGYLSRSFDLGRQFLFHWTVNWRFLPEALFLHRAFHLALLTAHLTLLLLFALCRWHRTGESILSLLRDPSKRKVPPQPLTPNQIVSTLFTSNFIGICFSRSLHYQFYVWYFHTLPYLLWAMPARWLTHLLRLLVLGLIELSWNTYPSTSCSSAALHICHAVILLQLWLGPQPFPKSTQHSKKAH
UniProt Q13686, sequence (Q13686 whole entry, looked up): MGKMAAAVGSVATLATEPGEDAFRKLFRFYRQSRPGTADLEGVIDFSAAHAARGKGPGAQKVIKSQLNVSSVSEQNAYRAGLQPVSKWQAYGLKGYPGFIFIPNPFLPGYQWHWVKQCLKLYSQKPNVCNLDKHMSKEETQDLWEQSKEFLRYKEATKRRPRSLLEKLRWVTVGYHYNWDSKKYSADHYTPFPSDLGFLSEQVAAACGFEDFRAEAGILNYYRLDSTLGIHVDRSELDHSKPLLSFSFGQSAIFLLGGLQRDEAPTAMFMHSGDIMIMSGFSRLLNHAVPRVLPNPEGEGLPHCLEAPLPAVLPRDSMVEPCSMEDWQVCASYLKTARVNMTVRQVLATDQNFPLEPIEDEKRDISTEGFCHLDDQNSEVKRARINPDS
UniProt Q8N302, sequence (Q8N302 whole entry, looked up): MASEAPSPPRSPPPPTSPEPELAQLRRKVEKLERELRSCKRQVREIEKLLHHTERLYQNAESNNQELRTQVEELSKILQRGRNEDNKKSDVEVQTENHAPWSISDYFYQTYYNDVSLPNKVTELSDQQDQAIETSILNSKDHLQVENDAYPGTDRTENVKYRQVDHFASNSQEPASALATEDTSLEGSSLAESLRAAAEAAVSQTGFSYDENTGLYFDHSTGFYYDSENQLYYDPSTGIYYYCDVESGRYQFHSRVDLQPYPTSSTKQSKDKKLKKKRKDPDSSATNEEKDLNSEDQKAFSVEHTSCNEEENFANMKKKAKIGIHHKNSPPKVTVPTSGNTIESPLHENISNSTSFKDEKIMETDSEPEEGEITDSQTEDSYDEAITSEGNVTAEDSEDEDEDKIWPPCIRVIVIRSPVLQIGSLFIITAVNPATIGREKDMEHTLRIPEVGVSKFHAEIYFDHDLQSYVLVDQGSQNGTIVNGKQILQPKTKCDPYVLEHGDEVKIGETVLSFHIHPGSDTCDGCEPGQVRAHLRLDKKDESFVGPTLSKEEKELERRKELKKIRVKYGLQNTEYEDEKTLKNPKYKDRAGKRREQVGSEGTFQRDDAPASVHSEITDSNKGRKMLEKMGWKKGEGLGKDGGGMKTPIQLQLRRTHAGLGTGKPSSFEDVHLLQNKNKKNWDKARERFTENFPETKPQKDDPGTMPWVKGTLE
UniProt Q6P1M9, sequence (Q6P1M9 whole entry, looked up): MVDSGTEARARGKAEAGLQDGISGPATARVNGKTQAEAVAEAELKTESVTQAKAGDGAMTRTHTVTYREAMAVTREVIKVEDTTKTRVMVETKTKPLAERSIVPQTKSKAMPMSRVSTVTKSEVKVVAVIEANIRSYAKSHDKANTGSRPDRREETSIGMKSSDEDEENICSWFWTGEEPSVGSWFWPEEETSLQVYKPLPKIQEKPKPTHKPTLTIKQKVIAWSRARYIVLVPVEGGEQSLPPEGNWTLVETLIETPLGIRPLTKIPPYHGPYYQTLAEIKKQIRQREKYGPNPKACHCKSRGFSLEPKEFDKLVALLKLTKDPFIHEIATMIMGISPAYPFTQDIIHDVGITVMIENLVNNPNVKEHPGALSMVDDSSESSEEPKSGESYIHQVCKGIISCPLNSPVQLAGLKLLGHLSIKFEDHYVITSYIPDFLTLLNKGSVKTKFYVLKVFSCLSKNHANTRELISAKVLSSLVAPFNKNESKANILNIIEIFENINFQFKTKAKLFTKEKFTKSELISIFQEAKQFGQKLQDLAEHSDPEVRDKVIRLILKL
UniProt Q9NP73, sequence (Q9NP73 whole entry, looked up): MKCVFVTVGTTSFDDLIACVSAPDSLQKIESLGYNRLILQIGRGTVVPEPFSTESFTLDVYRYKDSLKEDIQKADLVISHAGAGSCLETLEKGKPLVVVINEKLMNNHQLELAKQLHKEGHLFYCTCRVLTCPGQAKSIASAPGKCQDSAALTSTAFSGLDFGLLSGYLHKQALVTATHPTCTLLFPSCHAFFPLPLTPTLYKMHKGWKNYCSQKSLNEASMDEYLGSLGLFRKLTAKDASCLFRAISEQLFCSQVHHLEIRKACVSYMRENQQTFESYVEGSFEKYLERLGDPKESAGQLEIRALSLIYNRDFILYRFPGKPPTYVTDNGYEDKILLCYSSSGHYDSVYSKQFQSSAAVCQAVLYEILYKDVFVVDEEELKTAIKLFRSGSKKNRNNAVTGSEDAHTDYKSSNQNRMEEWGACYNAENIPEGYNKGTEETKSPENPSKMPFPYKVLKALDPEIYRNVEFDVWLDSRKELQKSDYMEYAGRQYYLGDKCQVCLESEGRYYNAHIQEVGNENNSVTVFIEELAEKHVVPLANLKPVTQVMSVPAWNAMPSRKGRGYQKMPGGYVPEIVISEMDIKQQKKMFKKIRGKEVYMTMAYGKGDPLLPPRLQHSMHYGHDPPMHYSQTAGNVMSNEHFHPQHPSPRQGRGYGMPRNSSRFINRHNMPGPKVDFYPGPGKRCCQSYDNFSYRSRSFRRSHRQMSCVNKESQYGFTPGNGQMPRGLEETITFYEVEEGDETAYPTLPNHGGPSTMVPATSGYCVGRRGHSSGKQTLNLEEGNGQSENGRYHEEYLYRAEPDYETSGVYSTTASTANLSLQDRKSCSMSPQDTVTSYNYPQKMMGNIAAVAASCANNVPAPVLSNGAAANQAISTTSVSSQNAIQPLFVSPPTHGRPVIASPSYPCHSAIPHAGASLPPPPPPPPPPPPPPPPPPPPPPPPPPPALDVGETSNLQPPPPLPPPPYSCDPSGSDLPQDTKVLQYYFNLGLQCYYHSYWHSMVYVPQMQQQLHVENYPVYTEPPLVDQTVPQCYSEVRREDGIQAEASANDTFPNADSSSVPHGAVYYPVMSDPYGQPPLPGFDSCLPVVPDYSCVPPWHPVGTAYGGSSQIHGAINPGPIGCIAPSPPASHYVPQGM
UniProt P53396, sequence (P53396 whole entry, looked up): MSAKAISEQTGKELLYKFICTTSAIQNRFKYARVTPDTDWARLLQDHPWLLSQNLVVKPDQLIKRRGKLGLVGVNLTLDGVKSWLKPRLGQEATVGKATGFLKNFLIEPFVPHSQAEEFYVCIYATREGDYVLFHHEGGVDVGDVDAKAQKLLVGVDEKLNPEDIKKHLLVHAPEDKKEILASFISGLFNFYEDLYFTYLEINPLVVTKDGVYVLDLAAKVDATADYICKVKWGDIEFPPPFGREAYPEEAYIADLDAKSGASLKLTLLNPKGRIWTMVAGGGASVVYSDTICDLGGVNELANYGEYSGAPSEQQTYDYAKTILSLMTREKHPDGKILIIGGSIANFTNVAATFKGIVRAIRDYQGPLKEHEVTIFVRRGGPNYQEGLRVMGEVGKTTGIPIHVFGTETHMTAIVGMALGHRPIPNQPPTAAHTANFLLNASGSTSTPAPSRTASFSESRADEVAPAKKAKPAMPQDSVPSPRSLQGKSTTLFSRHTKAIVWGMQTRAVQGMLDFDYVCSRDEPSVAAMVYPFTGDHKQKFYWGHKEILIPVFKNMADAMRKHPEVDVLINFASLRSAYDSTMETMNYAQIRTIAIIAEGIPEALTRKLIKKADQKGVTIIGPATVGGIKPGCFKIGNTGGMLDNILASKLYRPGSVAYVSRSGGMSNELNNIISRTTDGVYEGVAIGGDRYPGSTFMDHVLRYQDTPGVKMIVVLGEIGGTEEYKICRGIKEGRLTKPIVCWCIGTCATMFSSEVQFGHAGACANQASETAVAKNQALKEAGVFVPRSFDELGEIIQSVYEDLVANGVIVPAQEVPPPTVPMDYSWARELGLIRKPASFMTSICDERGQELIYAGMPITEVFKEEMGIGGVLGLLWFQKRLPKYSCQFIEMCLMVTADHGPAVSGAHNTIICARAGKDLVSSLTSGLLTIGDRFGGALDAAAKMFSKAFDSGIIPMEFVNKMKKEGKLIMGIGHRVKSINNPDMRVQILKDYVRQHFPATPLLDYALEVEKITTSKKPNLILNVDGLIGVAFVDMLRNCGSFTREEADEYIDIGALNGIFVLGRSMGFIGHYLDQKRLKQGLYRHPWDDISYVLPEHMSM

Consider ALG13 isoform 2 (UniProt Q9NP73), for which the results for the log2 fold change in [1], in assay [2] and in [3] were 0.03, 0.016 and -0.098, respectively.
In the case of ARMCX5 (UniProt Q6P1M9), the log2 fold change with ibrutinib is 0.04; in assay [4], -0.018; with ralimetinib, 0.012; in [5], 0.013; in [6] it was -0.004; in [1], -0.047. Further, the log2 fold change was 0.053 in [7]; -0.049 in assay [8]; -0.093 in assay [9]; 0 in the assay with vemurafenib; 0.032 in [10]; 0.007 in the assay with barasertib. Besides, the log2 fold change in assay [11] was -0.034; with volasertib, -0.012; in assay [12], -0.027; in assay [2], -0.099; in assay [3], -0.03; with saracatinib, 0.043.
Take ALKBH1 (UniProt Q13686): the log2 fold change with ralimetinib was 0.095; in assay [5], -0.1; in assay [6], 0.008; in [1], -0.003; in [7], -0.102; in assay [8] it was 0.093. The log2 fold change with vemurafenib is 0.069; in assay [11], -0.05; in [12], -0.043; in assay [2], 0.015; in assay [3], -0.072; in the assay with saracatinib it was -0.037.
As to ACTG1 (UniProt K7EM38), the log2 fold change was -0.044 in assay [4]; 0.152 in [9]; -0.259 in assay [10]; -0.208 in assay [11]; -0.124 in the assay with volasertib.
For ACLY isoform 2 (UniProt P53396), the log2 fold change with ibrutinib was -0.015; in assay [4], 0.028; in the assay with ralimetinib, -0.022; in [5] it was 0.07; in assay [1], 0.008; in assay [13], 0.018. The log2 fold change in assay [8] is -0.008; in assay [9], -0.01; with vemurafenib it was 0.035; in assay [10], 0; with barasertib it was -0.088; in assay [11], 0.045. Further, the log2 fold change in the assay with volasertib is -0.033; in [12], -0.187; in assay [2], -0.485 (active); in assay [3], 0.43; with sotrastaurin it was 0.02.
For AGGF1 (UniProt Q8N302), the log2 fold change is 0.034 with ibrutinib; 0.077 in assay [4]; -0.014 with ralimetinib; -0.023 in [5]; -0.017 in [6]; -0.011 in [1]. The log2 fold change in assay [13] was 0.034; in assay [8], -0.04; in assay [9], -0.341; with vemurafenib, 0.112; in assay [10] it was -0.043; with barasertib, 0.115. In addition, the log2 fold change in assay [11] is 0.084; with volasertib, -0.06; in assay [12] it was 0.001; in [2], -0.43 (active); in [3] it was 0.175; with sotrastaurin, 0.025.
In the case of ALG3 (UniProt Q92685), the log2 fold change with ibrutinib was -0.163; in [4], 0.03; in the assay with ralimetinib it was -0.007; in assay [5], -0.032; in [6], -0.278; in assay [7] it was 0.014. Also, the log2 fold change in assay [13] is -0.024; in [8], 0.042; in assay [9], 0.03; with vemurafenib, 0.084; in assay [10], -0.011; in the assay with barasertib it was 0.031. Moreover, the log2 fold change in [11] was 0.012; with volasertib, 0.01; in [12], 0.032; in assay [2] it was -0.371; in [3], 0.06; with saracatinib, 0.068. For the same target, the log2 fold change with sotrastaurin was 0.029.
